This is an account of results in publication PMC7862700, “An all-to-all approach to the identification of sequence-specific readers for epigenetic DNA modifications on cytosine”.

Holding throughout (experiment): DAPPL (digital affinity profiling via proximity ligation, sequencing); 10 mM Tris-HCl pH 7.5, 50 mM NaCl, 1 mM DTT, 4% glycerol, room temperature, 30 min; GST-TFs on glutathione beads, 16-mer random dsDNA library, 0.1% formaldehyde crosslink after washing; high values mean tight binding
Holding throughout (details): protein: recombinant; tags: N-terminal GST; dsDNA, one strand shown

The target of test [1] is T1, FLI1 (Homo sapiens, UniProt Q01543 1-452).
T1 sequence: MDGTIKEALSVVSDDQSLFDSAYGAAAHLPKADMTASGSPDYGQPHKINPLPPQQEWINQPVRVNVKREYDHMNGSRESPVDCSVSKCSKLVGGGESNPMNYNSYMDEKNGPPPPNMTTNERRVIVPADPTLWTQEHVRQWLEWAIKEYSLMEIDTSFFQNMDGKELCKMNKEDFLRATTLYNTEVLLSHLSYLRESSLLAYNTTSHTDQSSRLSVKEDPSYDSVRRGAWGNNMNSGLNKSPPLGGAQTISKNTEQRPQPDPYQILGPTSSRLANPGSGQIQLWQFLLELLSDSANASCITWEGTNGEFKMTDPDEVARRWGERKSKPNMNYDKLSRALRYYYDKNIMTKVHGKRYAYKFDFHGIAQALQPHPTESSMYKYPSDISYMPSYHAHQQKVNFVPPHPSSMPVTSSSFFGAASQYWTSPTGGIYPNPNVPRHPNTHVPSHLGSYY
The gist of the method:
(§1)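 Human transcription factors were made in yeast as GST fusions, captured on glutathione beads and barcoded with DNA. With a tag-only sample included, the pool was incubated with 200 nmole of a random double-stranded 16-mer DNA library in Tris/NaCl/DTT/glycerol buffer at room temperature for 30 min, then crosslinked with 0.1% formaldehyde after washing, ligated by proximity, amplified and sequenced. For binding signal, each hexamer's read frequency for a factor is divided by its frequency for the tag-only sample.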

Test [2] has as its target T2, ELK1 (Homo sapiens, UniProt P19419 1-428).
T2 sequence: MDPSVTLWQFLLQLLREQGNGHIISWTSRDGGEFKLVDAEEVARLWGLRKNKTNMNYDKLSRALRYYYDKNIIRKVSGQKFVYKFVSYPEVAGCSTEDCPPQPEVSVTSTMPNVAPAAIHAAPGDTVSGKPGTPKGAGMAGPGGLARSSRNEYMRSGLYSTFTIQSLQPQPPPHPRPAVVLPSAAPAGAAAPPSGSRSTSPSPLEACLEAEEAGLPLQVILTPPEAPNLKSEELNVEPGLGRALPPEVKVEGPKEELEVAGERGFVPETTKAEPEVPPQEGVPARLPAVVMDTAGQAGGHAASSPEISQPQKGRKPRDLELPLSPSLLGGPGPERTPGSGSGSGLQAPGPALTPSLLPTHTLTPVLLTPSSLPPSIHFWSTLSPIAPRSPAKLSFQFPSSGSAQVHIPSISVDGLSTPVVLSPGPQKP
The gist of the method:
as §1

The target in test [3] is T3, GABPA (Homo sapiens, UniProt Q06546 1-454).
T3 sequence: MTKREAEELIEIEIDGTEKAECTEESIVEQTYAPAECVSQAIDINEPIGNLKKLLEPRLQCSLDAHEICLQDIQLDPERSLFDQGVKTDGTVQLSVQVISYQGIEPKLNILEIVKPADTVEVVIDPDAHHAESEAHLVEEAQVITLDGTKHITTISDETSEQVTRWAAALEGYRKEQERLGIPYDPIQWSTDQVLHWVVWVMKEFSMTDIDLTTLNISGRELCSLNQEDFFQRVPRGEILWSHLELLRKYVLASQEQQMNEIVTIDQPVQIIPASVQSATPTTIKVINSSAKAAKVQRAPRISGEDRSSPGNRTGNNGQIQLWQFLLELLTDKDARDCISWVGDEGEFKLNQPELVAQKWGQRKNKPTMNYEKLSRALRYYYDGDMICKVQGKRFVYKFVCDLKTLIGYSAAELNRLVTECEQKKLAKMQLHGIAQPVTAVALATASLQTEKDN
The gist of the method:
as §1

Test [4] concerns the target T4, ERG (Homo sapiens, UniProt P11308 1-479).
T4 sequence: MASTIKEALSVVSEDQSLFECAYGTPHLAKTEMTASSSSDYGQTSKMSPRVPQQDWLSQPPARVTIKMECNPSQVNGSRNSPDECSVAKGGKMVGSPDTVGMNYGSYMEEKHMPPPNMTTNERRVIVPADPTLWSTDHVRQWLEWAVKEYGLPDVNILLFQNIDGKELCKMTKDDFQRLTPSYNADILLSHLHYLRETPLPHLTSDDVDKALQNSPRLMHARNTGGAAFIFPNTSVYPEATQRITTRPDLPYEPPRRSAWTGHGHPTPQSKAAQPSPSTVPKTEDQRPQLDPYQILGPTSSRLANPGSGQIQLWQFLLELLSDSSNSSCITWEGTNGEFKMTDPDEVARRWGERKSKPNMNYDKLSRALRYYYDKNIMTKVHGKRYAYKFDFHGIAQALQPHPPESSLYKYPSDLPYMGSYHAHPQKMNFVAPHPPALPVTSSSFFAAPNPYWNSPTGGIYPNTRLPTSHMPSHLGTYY
The gist of the method:
as §1

The target of test [5] is ELF1 (Homo sapiens, UniProt P32519 1-619). The gist of the method: as §1
ELF1, sequence (P32519 whole entry): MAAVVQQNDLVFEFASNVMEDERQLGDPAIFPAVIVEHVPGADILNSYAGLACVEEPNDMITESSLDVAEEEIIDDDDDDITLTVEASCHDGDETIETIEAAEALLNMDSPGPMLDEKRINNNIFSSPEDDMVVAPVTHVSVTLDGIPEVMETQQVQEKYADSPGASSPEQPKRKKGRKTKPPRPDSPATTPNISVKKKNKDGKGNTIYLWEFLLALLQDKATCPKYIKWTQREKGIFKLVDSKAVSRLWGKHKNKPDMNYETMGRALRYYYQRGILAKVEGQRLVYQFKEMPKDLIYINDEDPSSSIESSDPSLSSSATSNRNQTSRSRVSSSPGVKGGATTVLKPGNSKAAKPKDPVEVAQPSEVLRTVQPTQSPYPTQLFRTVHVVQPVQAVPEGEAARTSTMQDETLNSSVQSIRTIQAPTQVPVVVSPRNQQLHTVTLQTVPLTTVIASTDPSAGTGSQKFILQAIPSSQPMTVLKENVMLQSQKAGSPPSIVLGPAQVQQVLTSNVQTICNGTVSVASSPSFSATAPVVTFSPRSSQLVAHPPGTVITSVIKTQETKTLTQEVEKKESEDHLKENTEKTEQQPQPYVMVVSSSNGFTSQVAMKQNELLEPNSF
Test [6] addresses T5, EHF (Homo sapiens, UniProt Q9NZC4 1-300).
T5 sequence: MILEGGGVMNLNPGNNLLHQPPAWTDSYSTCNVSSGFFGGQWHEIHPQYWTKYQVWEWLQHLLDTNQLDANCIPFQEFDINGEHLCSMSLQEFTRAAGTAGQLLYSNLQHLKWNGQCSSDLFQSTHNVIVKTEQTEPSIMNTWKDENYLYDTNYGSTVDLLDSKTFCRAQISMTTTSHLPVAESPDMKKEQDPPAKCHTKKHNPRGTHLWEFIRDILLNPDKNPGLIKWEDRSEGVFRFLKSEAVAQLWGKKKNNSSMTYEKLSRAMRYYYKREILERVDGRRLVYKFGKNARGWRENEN
The gist of the method:
as §1

In test [7] the target is SPI1 (Homo sapiens, UniProt P17947 1-270). The gist of the method:
as §1

Test [8] addresses SPIB (Homo sapiens, UniProt Q01892 1-262). The gist of the method: as §1
Test [9] addresses T6, ELK3 (Homo sapiens, UniProt P41970 1-407).
T6 sequence: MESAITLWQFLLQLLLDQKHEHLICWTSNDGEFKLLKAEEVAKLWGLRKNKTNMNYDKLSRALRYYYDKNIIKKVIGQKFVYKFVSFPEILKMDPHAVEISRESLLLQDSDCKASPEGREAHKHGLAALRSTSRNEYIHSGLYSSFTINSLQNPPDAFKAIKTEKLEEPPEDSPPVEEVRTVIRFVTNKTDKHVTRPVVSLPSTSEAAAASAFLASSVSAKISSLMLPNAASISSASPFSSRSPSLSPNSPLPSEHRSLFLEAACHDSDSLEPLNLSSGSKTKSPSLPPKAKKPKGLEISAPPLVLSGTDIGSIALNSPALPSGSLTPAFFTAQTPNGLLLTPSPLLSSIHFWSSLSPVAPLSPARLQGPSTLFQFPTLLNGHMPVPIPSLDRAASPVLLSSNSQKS
The gist of the method: as §1

SPIB, sequence (Q01892 whole entry): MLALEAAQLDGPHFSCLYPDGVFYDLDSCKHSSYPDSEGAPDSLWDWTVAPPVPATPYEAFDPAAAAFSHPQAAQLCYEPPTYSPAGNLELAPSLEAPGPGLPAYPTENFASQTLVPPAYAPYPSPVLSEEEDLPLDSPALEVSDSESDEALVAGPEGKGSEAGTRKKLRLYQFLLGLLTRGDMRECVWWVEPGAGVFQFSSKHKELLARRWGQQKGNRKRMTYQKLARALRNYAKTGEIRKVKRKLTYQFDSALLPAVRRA

On to GCCGAC, for which the binding signal was 1.19 fold enrichment (6-mer frequency, TF over GST control) in test [1]; 1.23 fold enrichment (6-mer frequency, TF over GST control) in [2]; 1.21 fold enrichment (6-mer frequency, TF over GST control) in test [3]; 1.17 fold enrichment (6-mer frequency, TF over GST control) in [4]; 1.1 fold enrichment (6-mer frequency, TF over GST control) in test [5]; 1.05 fold enrichment (6-mer frequency, TF over GST control) in test [6]. In addition, the binding signal in test [7] was 1.05 fold enrichment (6-mer frequency, TF over GST control); in [8], 1.18 fold enrichment (6-mer frequency, TF over GST control); in test [9], 1.15 fold enrichment (6-mer frequency, TF over GST control).
As for GAATTC, the binding signal in test [1] was 1.41 fold enrichment (6-mer frequency, TF over GST control); in [2] it was 1.29 fold enrichment (6-mer frequency, TF over GST control); in test [3] it was 1.31 fold enrichment (6-mer frequency, TF over GST control); in test [4], 1.36 fold enrichment (6-mer frequency, TF over GST control); in test [5] it was 1.31 fold enrichment (6-mer frequency, TF over GST control); in test [6], 1.43 fold enrichment (6-mer frequency, TF over GST control). In addition, the binding signal in test [7] was 1.43 fold enrichment (6-mer frequency, TF over GST control); in test [8] it was 1.38 fold enrichment (6-mer frequency, TF over GST control); in test [9] it was 1.38 fold enrichment (6-mer frequency, TF over GST control).
In the case of GTTCCC, the binding signal in test [1] is 1.36 fold enrichment (6-mer frequency, TF over GST control); in test [2], 1.27 fold enrichment (6-mer frequency, TF over GST control); in test [3], 1.33 fold enrichment (6-mer frequency, TF over GST control); in [4], 1.25 fold enrichment (6-mer frequency, TF over GST control); in test [5], 1.28 fold enrichment (6-mer frequency, TF over GST control); in [6], 1.28 fold enrichment (6-mer frequency, TF over GST control). Also, the binding signal is 1.71 fold enrichment (6-mer frequency, TF over GST control) in [7]; 1.37 fold enrichment (6-mer frequency, TF over GST control) in test [8]; 1.23 fold enrichment (6-mer frequency, TF over GST control) in test [9].
Consider AAGAAT, for which the binding signal was 1.13 fold enrichment (6-mer frequency, TF over GST control) in test [1]; 1.17 fold enrichment (6-mer frequency, TF over GST control) in test [2]; 1.13 fold enrichment (6-mer frequency, TF over GST control) in test [3]; 1.15 fold enrichment (6-mer frequency, TF over GST control) in test [4]; 1.11 fold enrichment (6-mer frequency, TF over GST control) in test [5]; 1.14 fold enrichment (6-mer frequency, TF over GST control) in test [6]. The binding signal was 1.18 fold enrichment (6-mer frequency, TF over GST control) in [7]; 1.14 fold enrichment (6-mer frequency, TF over GST control) in [8]; 1.1 fold enrichment (6-mer frequency, TF over GST control) in test [9].
As to CCCACG, the binding signal was 1.17 fold enrichment (6-mer frequency, TF over GST control) in test [1]; 1.2 fold enrichment (6-mer frequency, TF over GST control) in test [2]; 1.26 fold enrichment (6-mer frequency, TF over GST control) in [3]; 1.09 fold enrichment (6-mer frequency, TF over GST control) in test [4]; 1.19 fold enrichment (6-mer frequency, TF over GST control) in test [5]; 1.2 fold enrichment (6-mer frequency, TF over GST control) in test [6]. The binding signal in [7] is 1.08 fold enrichment (6-mer frequency, TF over GST control); in test [8], 1.16 fold enrichment (6-mer frequency, TF over GST control); in [9] it was 1.29 fold enrichment (6-mer frequency, TF over GST control).
Take ACCGCT: the binding signal is 1.09 fold enrichment (6-mer frequency, TF over GST control) in [1]; 1.12 fold enrichment (6-mer frequency, TF over GST control) in test [2]; 1.14 fold enrichment (6-mer frequency, TF over GST control) in [3]; 1.1 fold enrichment (6-mer frequency, TF over GST control) in test [4]; 1.07 fold enrichment (6-mer frequency, TF over GST control) in test [5]; 1.09 fold enrichment (6-mer frequency, TF over GST control) in [6]. Moreover, the binding signal in test [7] was 1.03 fold enrichment (6-mer frequency, TF over GST control); in test [8] it was 1.15 fold enrichment (6-mer frequency, TF over GST control); in test [9], 1.05 fold enrichment (6-mer frequency, TF over GST control).
In the case of CGTAAC, the binding signal in [1] was 1.19 fold enrichment (6-mer frequency, TF over GST control); in test [2], 1.12 fold enrichment (6-mer frequency, TF over GST control); in test [3], 1.17 fold enrichment (6-mer frequency, TF over GST control); in test [4], 1.07 fold enrichment (6-mer frequency, TF over GST control); in [5], 1.11 fold enrichment (6-mer frequency, TF over GST control); in test [6], 1.16 fold enrichment (6-mer frequency, TF over GST control). The binding signal in test [7] is 1.08 fold enrichment (6-mer frequency, TF over GST control); in test [8], 1.16 fold enrichment (6-mer frequency, TF over GST control); in test [9] it was 1.07 fold enrichment (6-mer frequency, TF over GST control).
